Compound activity: PubChem, National Center for Advancing Translational Sciences (NCATS)
Most compounds without a hit are left out; they make up all but 1.7% or so of the library.
rTrxR1 inhibitor – qHTS Assay for Inhibitors of Mammalian Selenoprotein Thioredoxin Reductase 1 (TrxR1): qHTS; Potency, µM (titrated, usually from 114 µM), without a hit: at the highest dose activity change, negative = inhibition, hits mostly inhibitors; actives 1% (n = 390,000); Thioredoxin reductase 1, cytoplasmic (Rattus norvegicus), O89049; AID 588453, 2011; recombinant rTrxR1, NADPH fluorescence consumption, selenite substrate; also: % is scaled to controls: 0 for no effect and ±100 for the full control effect; nearly all actives have a fitted effect of over 65% in size
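Rat TrxR1 (90 nM in the dispensed reagent) was pre-reduced with 400 uM NADPH for 5 min at room temperature, then incubated with compound for 15 min. After 400 uM selenite was added, NADPH fluorescence (Ex 340/Em 450 nm) was followed for 8 min.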
mIDH1 inhibitor – qHTS for Inhibitors of mutant isocitrate dehydrogenase 1 (IDH1): qHTS; IDH1-R132H enzyme, NADPH consumption, diaphorase/resazurin fluorescence; Potency, µM (titrated, usually from 76.6 µM), without a hit: at the top dose activity change, negative = inhibition, most hits filed as inhibitors; actives 0.093% (n = 390,000); AID 602179, 2012; also: % is scaled to controls: 0 for no effect and ±100 for the full control effect; nearly all actives have a fitted effect of over 65% in size
Target sequence (O75874 whole entry R132H, stated change not applied): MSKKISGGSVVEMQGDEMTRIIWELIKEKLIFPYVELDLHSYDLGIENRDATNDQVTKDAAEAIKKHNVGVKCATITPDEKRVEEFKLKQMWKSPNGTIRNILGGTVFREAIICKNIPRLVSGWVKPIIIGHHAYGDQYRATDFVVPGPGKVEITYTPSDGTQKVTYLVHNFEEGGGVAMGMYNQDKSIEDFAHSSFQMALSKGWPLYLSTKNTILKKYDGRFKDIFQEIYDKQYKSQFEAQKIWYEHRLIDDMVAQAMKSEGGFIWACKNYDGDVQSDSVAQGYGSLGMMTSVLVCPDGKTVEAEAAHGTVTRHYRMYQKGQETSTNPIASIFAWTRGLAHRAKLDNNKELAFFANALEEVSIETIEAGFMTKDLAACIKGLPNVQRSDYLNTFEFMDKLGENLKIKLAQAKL
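IDH1-R132H (0.5 ug/mL) preincubated 30 min with compound, then NADPH (0.016 mM) and alpha-KG (2 mM) added; 80 min at RT, pH 7.5. Remaining NADPH coupled via diaphorase/resazurin to fluorescence (540/590 nm); concentration-response curves normalized to no-enzyme control.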
TrxR1 substrate – qHTS Assay for Substrates of Mammalian Selenoprotein Thioredoxin Reductase 1 (TrxR1): qHTS; actives 0.01% (n = 390,000); purified TrxR1 substrate turnover, NADPH consumption readout; AID 588456, 2011; Potency, µM (titrated, usually from 114 µM), without a hit: at the top dose activity change, negative = substrate turnover; also: % is scaled to controls: 0 for no effect and ±100 for the full control effect; nearly all actives have a fitted effect of over 50% in size
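Rat TrxR1, dispensed at 90 nM, was prereduced with 400 uM NADPH (final) for 5 min at ~22 deg C, then incubated with compound 15 min before 400 uM selenite. A first-read NADPH fluorescence drop versus no-compound background flagged substrates.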
GRP78 ERSR act – qHTS for Inducers of the Endoplasmic Reticulum Stress Response (ERSR) in Human Glioma: qHTS; actives 0.02% (n = 420,000); U87-MG GRP78 promoter luciferase reporter, 16 h; Potency, µM, for inactives: at the top dose activation, usual class: activators; also: series mostly up to about 76 µM; % of control where 0% means no effect; nearly all actives have a fitted effect of over 35% in size
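ERSR induction read as luciferase luminescence (Bright-Glo, 10 min at room temperature) in stably transfected human U87-MG glioma cells exposed to compounds for 16 h, using GRP78 as sensor.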
Apoferritin bind – qHTS Assay for Identification of Novel General Anesthetics; actives 0.074% (n = 350,000); apoferritin/1-aminoanthracene competitive binding, fluorescence; Potency, µM (titrated, usually from 77.5 µM), for the others: top-dose activity change, negative = displacement, actives largely listed as inhibitors; AID 485281, 2010; also: % is scaled to controls: 0 for no effect and ±100 for the full control effect; nearly all actives have a fitted effect of over 20% in size
Target sequence (P02791 2-175 limits assumed): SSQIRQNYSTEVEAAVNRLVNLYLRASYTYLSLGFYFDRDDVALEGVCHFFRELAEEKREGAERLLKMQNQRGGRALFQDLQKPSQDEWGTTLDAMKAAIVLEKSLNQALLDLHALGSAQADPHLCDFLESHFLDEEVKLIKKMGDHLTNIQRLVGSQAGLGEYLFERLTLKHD
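Horse-spleen apoferritin (10 uM) was mixed with 50% saturated 1-aminoanthracene in PBS, exposed to compounds for 10 min at room temperature, and read for fluorescence (ex 380 nm, em 535 nm). Competitive displacement was fitted with a four-parameter Hill equation.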
ALOX12 inh – Primary qHTS assay for inhibitors of human arachidonate 12S-lipoxygenase (ALOX12): Round 2; AID 1671190, 2021; Potency, µM (doses to about 108 µM), for the others: at the highest dose activity change, negative = inhibition, hits mostly inhibitors; actives 1.1% (n = 580,000); purified 12hLO, xylenol orange hydroperoxide absorbance; Polyunsaturated fatty acid lipoxygenase ALOX12 (Homo sapiens), P18054; also: % is scaled to controls: 0 for no effect and ±100 for the full control effect
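Hydroperoxide product was detected by ferrous iron/xylenol orange as the 573 to 405 nm absorbance ratio. Arachidonic acid at 40 uM (final) was turned over for 30 min at room temperature by 150 nM human 12hLO, pH 7.0 Hepes buffer, after 15 min compound preincubation.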
Numbers without * were called inactive; ? = inconclusive; . = no result shown; [ ] = another dose, or the depositor's remark. Calls follow the shape of the dose curve; as a rule, active = well fitted curve in the direction sought with a large enough effect; inconclusive = small, poorly fitted or top-dose-only effect, or another doubt; inactive = no such curve, though single readings can be large; an effect the other way counts as inactive or inconclusive. Potency is read from the fitted curve at half-maximal effect.

SMILES	rTrxR1 inhibitor	mIDH1 inhibitor	TrxR1 substrate	GRP78 ERSR act	Apoferritin bind	ALOX12 inh
Cc1ccc(-c2nc3ccccc3s2)cc1NC(=S)NC(=O)/C=C/c1ccco1	-51%	8%	19%[57.1 µM]	4%	-24%	?
CCn1nc(C(=O)Nc2ccc(SC(F)F)cc2)c2ccccc2c1=O	.	.	.	.	.	6%
CCOC(=O)/C=C/C(=O)OCC(=O)Nc1ccc(Cl)cc1Cl	?	-2%	9%[57.1 µM]	-2%	-10%	-5%
Oc1ccc(CN2CCCCC2)c2cccnc12	-24%	-5%	10%	-5%	2%	?
COc1ccc(-n2nnnc2S(=O)(=O)Cc2ccc(C(=O)O)cc2)cc1	16µM*	2%	1%	-11%	13%	-33%
COc1ccc(C(C)=O)cc1COC(=O)CNC(=O)c1ccccc1F	16µM*	-1%	0%	-1%	-18%	12%
COc1ccc(NC(=O)CCS(=O)(=O)c2nc(-c3cccs3)cc(C(F)(F)F)n2)cc1	13µM*	-6%	13%[2.29 µM]	-10%	-11%	-5%
CCOC(=O)N1CCN(Cc2ccc(O)c3ncccc23)CC1	13µM*	5%	-1%[57.1 µM]	-2%	-17%	25µM*
CCOc1ccc(O)cc1	.	.	.	.	.	0%[176 µM]
CCOC(=O)N1CCN(CCC(=O)c2ccc(Br)cc2)CC1	1µM*	0%	11%[57.1 µM]	-14%	-3%	?
CC(C)(c1cc(Br)c(O)c(Br)c1)c1cc(Br)c(O)c(Br)c1	2%	-9%	4%	-2%	.	45µM*
O=C(O)c1cc(O)ccc1N=Nc1ccccc1	-7%[2.29 µM]	-4%	-4%[2.29 µM]	28µM*	-12%	60%
O=C(CN1CCCCCC1)Nc1ccccc1F	5%[57.1 µM]	1%	8%[57.1 µM]	-1%	9%	-19%
COC(=O)C1=C(C)N(Cc2ccc(Cl)cc2)C(=S)NC1c1ccc(Cl)cc1 (centres undefined)	.	.	.	.	.	32µM*
O=C(NCc1ccccc1)c1ccc2nc(-c3ccco3)c(-c3ccco3)nc2c1	?	-1%	-5%	-5%	-3%	?
COc1ccc(-c2nn3c(C4CCCCC4)nnc3s2)cc1OC	-22%	-4%	0%	0%	-15%	?
COc1cc(C(=O)N2CCC(CC(=O)NCCN3CCN(C)CC3)CC2)cc(OC)c1OC	.	.	.	.	.	3%
CC(C)C1Nc2ccc(S(N)(=O)=O)cc2C2C=CCC21 (centres undefined)	?	-18%	-7%[57.1 µM]	-1%	-17%	?
CCc1c(C)sc(NC(=O)C2CCC2)c1C#N	.	.	.	.	.	13µM*
Cc1ccc(-c2nc3c(Cl)cc(C(F)(F)F)cn3c2Cc2ccccc2)cc1	.	.	.	-1%	.	?
O=C(O)/C=C/C(=O)c1ccc2c(c1)NC(=O)CO2	2.8µM*	2%	-3%[57.1 µM]	-2%	-2%	-4%
Cc1[nH]c2ccccc2c1C(=O)CSc1ccc(Cl)cc1	18%[57.1 µM]	1%	8%	5%	-4%	-20%
Cc1ccccc1C(=O)NC(=S)Nc1ccc(N2CCOCC2)cc1	56µM*	0%	-12%	0%	-13%	-17%
O=C(O)c1csc(N/N=C/c2ccc(Br)cc2)n1	14%	1%	2%	2%	-7%	35µM*
CCOc1ccc(NC(=O)C#Cc2ccccc2)cc1	.	.	.	.	.	16%
SMILES	rTrxR1 inhibitor	mIDH1 inhibitor	TrxR1 substrate	GRP78 ERSR act	Apoferritin bind	ALOX12 inh
O=S(=O)(/N=C/c1cccs1)c1ccc(Cl)cc1	.	.	.	.	.	3%
CCOC(=O)NC1(NC2CCCCC2)Oc2ccccc2O1	32µM*	-5%	1%[57.1 µM]	5%	?	-46%
CC(/C=N/NC(=O)Cc1cccs1)=C\c1ccco1	?	2%	-9%	11%	?	?
Cc1cc2ccccn2c1C(=O)c1ccc([N+](=O)[O-])cc1[N+](=O)[O-]	3.2µM*	7%	-1%[57.1 µM]	0%	3%	-3%
CC(=O)Nc1ccc(C(=O)COC(=O)c2nc3nc(C)cc(C)n3n2)cc1	6%	-3%	2%	0%	.	40µM*
O=C(CSc1nc2ccccc2n1CCc1ccccc1)N1CCOCC1	?	7%	-6%	-4%	-9%	-10%
O=C1CCCC(=O)C1CS(=O)(=O)c1ccccc1	-29%[57.1 µM]	1%	0%[57.1 µM]	-4%	-12%	-9%
O=C(CCS(=O)(=O)c1ccccc1)N(Cc1cccnc1)c1nc2ccc(F)cc2s1	3.2µM*	-17%	1%[57.1 µM]	-5%	57%	?
O=C(COc1ccc(-n2cnnn2)cc1)N1CCN(S(=O)(=O)c2ccc3ccccc3c2)CC1	.	.	.	.	.	45µM*
O=C1/C(=C/c2ccncc2)SC(=S)N1N1CCOCC1	22µM*	1%	-2%	-6%	4%	-5%
COc1cc2c(cc1OC)CN(C(=O)/C=C/c1ccccc1[N+](=O)[O-])CC2	21%	3%	4%	-1%	7%	?
O=C(c1cn(CCOc2ccc(Cl)cc2)c2ccccc12)C1CCCCC1	15%	-6%	-4%	-7%	-14%	-1%
N#Cc1cccc(COc2cccc(C#N)c2)c1	.	.	.	.	.	13%
COc1ccc(C(CC(=O)c2ccc(C)cc2)Sc2ccccc2N)cc1 (centres undefined)	.	18%	.	4%	.	50µM*
COc1ccc(-c2nc(S(=O)(=O)c3ccccc3)c(N3CCOCC3)o2)cc1	40µM*	-6%	-3%	-3%	1%	-16%
c1ccc2c(-c3csc(NC4CC4)n3)c[nH]c2c1	.	.	.	.	.	-50%
CC1CCc2sc(C(=O)N/N=C/c3ccc(O)cc3)cc2C1 (centres undefined)	31%	-2%	10%	7%	?	28µM*
O=C1C=C(C2OC(CO)C(O)C2O)C(=O)N1 (centres undefined)	7.1µM*	-12%	4%	-5%	.	4%
NNc1nc2ccc(F)cc2s1	-2%	7%	-7%	0%	-11%	6.3µM*
Cc1ccc(Nc2cc(C)c3ccccc3n2)c(C)c1	.	.	.	.	.	-12%
